Reference: PubChem BioAssay
Inconclusive results are not listed. Calls of active or inactive are those of the source.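 How the source made its calls, unless noted: active means viability at or below 27.92% in each of two runs, the all-compound median minus 4 SD; inconclusive means no clear call, values can overlap the other calls; inactive means the rest.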

Assay: viability of HCT116 without oncogenic beta-catenin – human colon tumor cells, pilot screen (AID 823;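 active means cell viability at or below a set limit in both duplicate runs, the limit being the all-compound median minus 4 SD, cut at about 23% in these data, passing the limit was not always enough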;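 further: 0% = wells killed by 20 µM Hyamine and 100% = untreated DMSO cell wells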)
Settings: HCT116 beta-catenin knockout viability, CellTiter-Glo, 60 h; at 10 µM; hits give low values

Which viability does the source give for `O=C(NCC1CCCO1)C1CC(=O)N(c2ccc(F)c(Cl)c2)C1` (stereo not given) here?
The viability was 86.7% (inactive).

With `Oc1cnn(-c2ccccc2)c1` as the molecule, how does the viability read?
The viability was 92.8% (inactive).

For `Cc1c(NC(=O)c2ccc(F)cc2)c(=O)n(-c2ccccc2)n1C`, which viability is on record?
The viability was 106% (inactive).

Which viability does the source give for `COC(=O)C1=CN(C(C)C)C=C(C(=O)OC)C1c1cccc(OC)c1` here?
The viability was 73.8% (inactive).

With `O=C(CSc1nnc(-c2ccccc2Cl)o1)N1CCCCC1` as the molecule, how does the viability read?
The viability was 95.1% (inactive).

With `CC1Cc2nc(SCC(=O)Nc3nccs3)n(Cc3ccccc3)c(=O)c2S1` (stereo not given) as the molecule, how does the viability read?
Its viability is 94.8% (inactive).

With `COc1ccc(Cn2nnc3c(=O)[nH]c(C(=O)NCCc4ccc(F)cc4)nc32)cc1OC` as the molecule, how does the viability read?
Its viability is 114% (inactive).

With `CCOC(=O)c1c(C)n(C)c2ccc(OCC(O)CN3CCN(C)CC3)cc12` (stereo not given) as the molecule, how does the viability read?
The viability was 96.2% (inactive).

With `C=CCn1c(O)c(C2=c3ccccc3=NC2=O)sc1=Nc1ccc(O)cc1` as the molecule, how does the viability read?
The viability was 2.1% (active).

With `Cc1ccc(-c2cc(C(F)(F)F)n3ncc(C(=O)NCc4ccco4)c3n2)cc1` as the molecule, how does the viability read?
Its viability is 74% (inactive).

Which viability does the source give for `CSc1ccc(C2C(C#N)=C(N)N(c3ccccc3)C3=C2C(=O)CCC3)cc1` (stereo not given) here?
Its viability is 69.5% (inactive).

Which viability does the source give for `Cc1ccn2cc(CCNC(=O)c3ccc(Br)o3)nc2c1` here?
The viability was 93.8% (inactive).

Which viability does the source give for `COc1cccc(N2CCN(c3ncnc4c3cnn4-c3ccc(C)cc3C)CC2)c1` here?
The viability was 7.71% (active).

For `COc1cc(CO)cc(Br)c1OCC(=O)O`, which viability is on record?
The viability was 102% (inactive).

With `COc1ccc(Cc2nnc(SC)[nH]c2=O)cc1OC` as the molecule, how does the viability read?
Its viability is 101% (inactive).

With `COc1ccccc1CNC(=O)C1CCN(S(=O)(=O)c2cccc3cccnc23)CC1` as the molecule, how does the viability read?
The viability was 108% (inactive).

Which viability does the source give for `CCOC(=O)N1CCN(C(=O)CSc2nc3c(cnn3-c3ccc(C)cc3)c(=O)[nH]2)CC1` here?
The viability was 95.7% (inactive).

Which viability does the source give for `CCOC(=O)c1ccc2nc(NC(=O)C(C)C)sc2c1` here?
Its viability is 78.6% (inactive).

For `Cc1ccc(C2=CC(c3ccc(N(C)C)cc3)n3nnnc3N2)cc1` (stereo not given), which viability is on record?
The viability was 84% (inactive).

With `Cn1c(=O)c2c(nc(CN3CCOCC3)n2CCCO)n(C)c1=O` as the molecule, how does the viability read?
The viability was 102% (inactive).

For `COCCCNC(=O)Cn1cc2c(n1)CCCCC2`, which viability is on record?
The viability was 104% (inactive).

Which viability does the source give for `O=C(NCc1ccco1)c1cnccn1` here?
The viability was 98.7% (inactive).

Which viability does the source give for `CCCCn1c(CCNC(=O)CCC)nc2ccccc21` here?
The viability was 99.1% (inactive).

With `COc1ccc2[nH]c(C)c(CCN3C(=O)C4C5C=CC(C5)C4C3=O)c2c1` (stereo not given) as the molecule, how does the viability read?
The viability was 106% (inactive).

Which viability does the source give for `O=C1CCc2cc(S(=O)(=O)NC(Cc3ccccc3)C(=O)NCC3CCCO3)ccc2N1` (stereo not given) here?
The viability was 94.3% (inactive).

With `CCOC(=O)c1c(N)sc(C(N)=O)c1C` as the molecule, how does the viability read?
The viability was 95.3% (inactive).

For `O=C(NCCCN1CCC(Cc2ccccc2)CC1)C1CC(=O)N(C2CCCC2)C1` (stereo not given), which viability is on record?
Its viability is 88.5% (inactive).

Which viability does the source give for `Cc1ccc(Cl)cc1N1CCN(C(=O)C2CCN(c3nnc(-n4cccc4)s3)CC2)CC1` here?
The viability was 64% (inactive).

With `CC(=O)c1c(C)[nH]c(C(=O)N2c3ccccc3CC2C)c1C` (stereo not given) as the molecule, how does the viability read?
The viability was 92.3% (inactive).

Which viability does the source give for `Cc1ccc2cc(CCNC(=O)C3CCCC3)c(=O)[nH]c2c1` here?
The viability was 107% (inactive).

With `CCCCN(C)CCNC(=O)Cn1c(=O)sc2ccccc21` as the molecule, how does the viability read?
Its viability is 99% (inactive).

For `CCOC(=O)N1CCN(c2ccc3nnnn3n2)CC1`, which viability is on record?
Its viability is 101% (inactive).

With `CCCOc1ccc(C2c3c(oc4cc(C)c(C)cc4c3=O)C(=O)N2CCCN(C)C)cc1OCC` (stereo not given) as the molecule, how does the viability read?
The viability was 102% (inactive).

With `CCOC(=O)C1=C2N(C)c3ccccc3N2CCC1=O` as the molecule, how does the viability read?
The viability was 97.5% (inactive).

With `CCNc1nc(OCCNS(=O)(=O)c2cc(C)ccc2C)nc(N(C)C)n1` as the molecule, how does the viability read?
Its viability is 78.7% (inactive).

With `O=C(c1cc(-c2cccc(O)c2)on1)N1CCOCC1` as the molecule, how does the viability read?
Its viability is 107% (inactive).

With `Cc1cc(C(=O)NC2CCCC2)on1` as the molecule, how does the viability read?
The viability was 107% (inactive).

For `O=C(Nc1cccc(C(F)(F)F)c1)c1cnc2n(c1=O)CCS2`, which viability is on record?
Its viability is 108% (inactive).

With `Cn1c(=O)c2c(nc(CN3CCCCC3)n2Cc2c(F)cccc2Cl)n(C)c1=O` as the molecule, how does the viability read?
The viability was 102% (inactive).

With `CCC(C)Sc1nnc(Cc2cc(=O)[nH]c(=O)[nH]2)n1-c1ccc(F)cc1` (stereo not given) as the molecule, how does the viability read?
Its viability is 97.1% (inactive).

Assay: viability of PTEN-null HCT116 cells – cell-based, HCT116 clonal line, CellTiter-Glo, pilot screen (AID 824);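 further: 0% = 20 µM Hyamine control and 100% = vehicle cell control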
Settings: HCT116 PTEN-deleted viability, 60 h, at 10 µM, hits give low values

With `O=C(NCC1CCCO1)C1CC(=O)N(c2ccc(F)c(Cl)c2)C1` (stereo not given) as the molecule, how does the viability read?
The viability was 94.1% (inactive).

Which viability does the source give for `Oc1cnn(-c2ccccc2)c1` here?
The viability was 94.3% (inactive).

Which viability does the source give for `Cc1c(NC(=O)c2ccc(F)cc2)c(=O)n(-c2ccccc2)n1C` here?
Its viability is 96.6% (inactive).

For `COC(=O)C1=CN(C(C)C)C=C(C(=O)OC)C1c1cccc(OC)c1`, which viability is on record?
The viability was 63.2% (inactive).

For `O=C(CSc1nnc(-c2ccccc2Cl)o1)N1CCCCC1`, which viability is on record?
The viability was 97.6% (inactive).

For `CC1Cc2nc(SCC(=O)Nc3nccs3)n(Cc3ccccc3)c(=O)c2S1` (stereo not given), which viability is on record?
The viability was 88.4% (inactive).

With `COc1ccc(Cn2nnc3c(=O)[nH]c(C(=O)NCCc4ccc(F)cc4)nc32)cc1OC` as the molecule, how does the viability read?
Its viability is 100% (inactive).

Which viability does the source give for `CCOC(=O)c1c(C)n(C)c2ccc(OCC(O)CN3CCN(C)CC3)cc12` (stereo not given) here?
Its viability is 106% (inactive).

For `C=CCn1c(O)c(C2=c3ccccc3=NC2=O)sc1=Nc1ccc(O)cc1`, which viability is on record?
The viability was 1.53% (active).

For `Cc1ccc(-c2cc(C(F)(F)F)n3ncc(C(=O)NCc4ccco4)c3n2)cc1`, which viability is on record?
Its viability is 75.4% (inactive).

Which viability does the source give for `CSc1ccc(C2C(C#N)=C(N)N(c3ccccc3)C3=C2C(=O)CCC3)cc1` (stereo not given) here?
Its viability is 74.6% (inactive).

With `Cc1ccn2cc(CCNC(=O)c3ccc(Br)o3)nc2c1` as the molecule, how does the viability read?
The viability was 95.4% (inactive).

With `COc1cccc(N2CCN(c3ncnc4c3cnn4-c3ccc(C)cc3C)CC2)c1` as the molecule, how does the viability read?
The viability was 10.3% (active).

For `COc1cc(CO)cc(Br)c1OCC(=O)O`, which viability is on record?
Its viability is 92.5% (inactive).

For `COc1ccc(Cc2nnc(SC)[nH]c2=O)cc1OC`, which viability is on record?
Its viability is 99.4% (inactive).

With `COc1ccccc1CNC(=O)C1CCN(S(=O)(=O)c2cccc3cccnc23)CC1` as the molecule, how does the viability read?
The viability was 97.2% (inactive).

For `CCOC(=O)N1CCN(C(=O)CSc2nc3c(cnn3-c3ccc(C)cc3)c(=O)[nH]2)CC1`, which viability is on record?
Its viability is 94.1% (inactive).

Which viability does the source give for `CCOC(=O)c1ccc2nc(NC(=O)C(C)C)sc2c1` here?
The viability was 80% (inactive).

Which viability does the source give for `Cc1ccc(C2=CC(c3ccc(N(C)C)cc3)n3nnnc3N2)cc1` (stereo not given) here?
The viability was 77.3% (inactive).

For `Cn1c(=O)c2c(nc(CN3CCOCC3)n2CCCO)n(C)c1=O`, which viability is on record?
The viability was 101% (inactive).

For `COCCCNC(=O)Cn1cc2c(n1)CCCCC2`, which viability is on record?
The viability was 106% (inactive).

Which viability does the source give for `O=C(NCc1ccco1)c1cnccn1` here?
The viability was 101% (inactive).

With `CCCCn1c(CCNC(=O)CCC)nc2ccccc21` as the molecule, how does the viability read?
The viability was 108% (inactive).

Which viability does the source give for `COc1ccc2[nH]c(C)c(CCN3C(=O)C4C5C=CC(C5)C4C3=O)c2c1` (stereo not given) here?
Its viability is 94.9% (inactive).

With `O=C1CCc2cc(S(=O)(=O)NC(Cc3ccccc3)C(=O)NCC3CCCO3)ccc2N1` (stereo not given) as the molecule, how does the viability read?
Its viability is 92.8% (inactive).

With `CCOC(=O)c1c(N)sc(C(N)=O)c1C` as the molecule, how does the viability read?
The viability was 97.3% (inactive).

Which viability does the source give for `O=C(NCCCN1CCC(Cc2ccccc2)CC1)C1CC(=O)N(C2CCCC2)C1` (stereo not given) here?
Its viability is 83.7% (inactive).

Which viability does the source give for `Cc1ccc(Cl)cc1N1CCN(C(=O)C2CCN(c3nnc(-n4cccc4)s3)CC2)CC1` here?
Its viability is 64% (inactive).

With `CC(=O)c1c(C)[nH]c(C(=O)N2c3ccccc3CC2C)c1C` (stereo not given) as the molecule, how does the viability read?
The viability was 92.6% (inactive).

With `Cc1ccc2cc(CCNC(=O)C3CCCC3)c(=O)[nH]c2c1` as the molecule, how does the viability read?
Its viability is 98.2% (inactive).

For `CCCCN(C)CCNC(=O)Cn1c(=O)sc2ccccc21`, which viability is on record?
The viability was 96.6% (inactive).

For `CCOC(=O)N1CCN(c2ccc3nnnn3n2)CC1`, which viability is on record?
The viability was 101% (inactive).

With `CCCOc1ccc(C2c3c(oc4cc(C)c(C)cc4c3=O)C(=O)N2CCCN(C)C)cc1OCC` (stereo not given) as the molecule, how does the viability read?
The viability was 97.7% (inactive).

With `CCOC(=O)C1=C2N(C)c3ccccc3N2CCC1=O` as the molecule, how does the viability read?
The viability was 93.8% (inactive).

With `CCNc1nc(OCCNS(=O)(=O)c2cc(C)ccc2C)nc(N(C)C)n1` as the molecule, how does the viability read?
The viability was 78.8% (inactive).

Which viability does the source give for `O=C(c1cc(-c2cccc(O)c2)on1)N1CCOCC1` here?
The viability was 98.4% (inactive).

With `Cc1cc(C(=O)NC2CCCC2)on1` as the molecule, how does the viability read?
The viability was 102% (inactive).

For `O=C(Nc1cccc(C(F)(F)F)c1)c1cnc2n(c1=O)CCS2`, which viability is on record?
Its viability is 95.2% (inactive).

For `Cn1c(=O)c2c(nc(CN3CCCCC3)n2Cc2c(F)cccc2Cl)n(C)c1=O`, which viability is on record?
Its viability is 93.2% (inactive).

For `CCC(C)Sc1nnc(Cc2cc(=O)[nH]c(=O)[nH]2)n1-c1ccc(F)cc1` (stereo not given), which viability is on record?
Its viability is 100% (inactive).
